Bioassay records (PubChem BioAssay)
A selection: hits, their analogues and other compounds. The true share with any hit is near 0.37%.
Vif-A3F inh – qHTS for Inhibitors of Vif-A3F Interactions: qHTS; HeLa A3F-eYFP + Vif (tagged APOBEC3F with the HIV-1 protein that degrades it), YFP fluorescence increase; Potency, µM (doses to about 46.1 µM), inactives show at the top dose activity, negative = active; actives 0.2% (n = 390,000); AID 602313, 2012; note: potency is the fitted concentration of half-maximal effect; % of control where 0% means no effect; nearly all actives have a fitted effect of over 65% in size
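HeLa cells stably expressing A3F-eYFP plus Vif, plated and incubated overnight at 37 deg C, then exposed to compounds overnight at 37 deg C. Blocked degradation read as raised yellow fluorescence (Ex 488/Em 500-530).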
Epigenetic reg – Quantitative High-Throughput Screen for Regulators of Epigenetic Control; murine LDR cells, GFP reporter derepression, 30 h; actives 0.2% (n = 280,000); Potency, µM (top dose mostly 53.9 µM), without a hit: at the highest dose GFP activation, actives largely listed as activators; note: potency is the fitted concentration of half-maximal effect; % of control where 0% means no effect; nearly all actives have a fitted effect of over 60% in size
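Readout is the number of GFP-expressing murine LDR cells, counted by cytometry following washing. Cells were treated with compound for 30 h at 37 C; the stably integrated CMV-GFP locus is normally silent.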
PTAP TSG101 blk – qHTS Assay for Iinhibitors of HIV-1 Budding by Blocking the Interaction of PTAP/TSG101 | Fluorescence polarization, FITC-PTAP peptide / Tsg101 binding | 340,000 tested, under 10 active | Potency, µM (highest dose often 115 µM), for inactives: at the highest dose activity change, negative = inhibition, hits mostly inhibitors | AID 493005, 2010; active = well fitted inhibition curve with a large enough effect in the main read-out, with a control signal flat, not every such curve was filed as active; inconclusive = small, poorly fitted or top-dose-only effect, or effect the other way, or a change in a side signal; inactive = no such curve, though single readings can be large or run the other way; note: potency is the fitted concentration of half-maximal effect; % of control where 0% means no effect
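Fluorescence polarization binding of Tsg101 binding domain (10 uM final) to FITC-labeled PTAP peptide (50 nM final) in HEPES pH 7.5 buffer with NaCl, Tween 20, EDTA, TCEP. Compounds added before peptide; binding 20 min at RT.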
Vif-APOBEC3G blk – qHTS for Inhibitors of Vif-A3G Interactions: qHTS; DNA dC->dU-editing enzyme APOBEC-3G (Homo sapiens), Q9HC16; HeLa A3G-eYFP + Vif (tagged APOBEC3G with the HIV-1 protein that degrades it), YFP fluorescence, overnight; Potency, µM (titrated, usually from 46.1 µM), for the others: top-dose activity, negative = active, usual class: inhibitors; actives 0.076% (n = 410,000); note: potency is the fitted concentration of half-maximal effect; % is set by controls: 0 for no effect and ±100 for the full control effect; nearly all actives have a fitted effect of over 60% in size
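HeLa cells stably expressing Vif and C-terminally eYFP-tagged A3G, seeded overnight at 37 deg C, then exposed to compound by pintool overnight at 37 deg C. Rise in yellow fluorescence (Ex 488/Em 500-530, Acumen) marks blocked Vif-driven A3G degradation.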
CBFb-RUNX1 inh – qHTS Assay for Compounds Blocking the Interaction Between CBF-beta and RUNX1 for the Treatment of Acute Myeloid Leukemia | Runt-related transcription factor 1 (Homo sapiens) + Core-binding factor subunit beta … | AlphaScreen CBFb-His/RUNX1-biotin binding, biochemical | Potency, µM (series often up to 59.8 µM), inactives show top-dose activity, negative = inhibition, actives largely listed as inhibitors | 230,000 tested, under 10 active | AID 1477, 2009; note: % of control where 0% means no effect
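CBFb-His/RUNX1-biotin, 30 nM each, preincubated 20 min RT; compound 15 min RT; Ni + streptavidin beads 50 ng each, 90 min RT; AlphaScreen read.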
MBNL1 CUG block – qHTS Assay for Inhibitors of MBNL1-poly(CUG) RNA binding; Muscleblind-like protein 1 (Homo sapiens), Q9NR56; TR-FRET MBNL1-His/biotin-(CUG)12 binding, 665/545 ratio; Potency, µM (titrated, usually from 57.5 µM), for inactives: at the top dose activity change, negative = inhibition, usual class: inhibitors; actives 0.036% (n = 280,000); active = well fitted inhibition curve with a large enough effect in the signal ratio, with a control signal flat, not every such curve was filed as active; inconclusive = small, poorly fitted or top-dose-only effect, or effect the other way, or a change in a side signal; inactive = no such curve, though single readings can be large or run the other way; the % refers to the signal ratio; note: potency is the fitted concentration of half-maximal effect; % is set by controls: 0 for no effect and ±100 for the full control effect
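Compound titration spanned 92 nM–58 uM against the MBNL1-His/biotin-(CUG)12 complex. After 60 min at room temperature with 5 nM streptavidin-XL665 and 0.055 ng/ul terbium anti-His, ratiometric 665/545 nm emission (Ex 340 nm) normalized to controls.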
* = called active by the depositor; i = inactive; u = inconclusive; x = not tested or not shown; ! = not confirmed by another sample. Unless noted, calls come from the whole dose curve; as a rule, active = well fitted curve in the direction sought with a large enough effect; inconclusive = small, poorly fitted or top-dose-only effect, or another doubt; inactive = no such curve, though single readings can be large; an effect the other way counts as inactive or inconclusive.

SMILES | Vif-A3F inh | Epigenetic reg | PTAP TSG101 blk | Vif-APOBEC3G blk | CBFb-RUNX1 inh | MBNL1 CUG block
COc1cc2c(c3oc4cccc(O)c4c(=O)c13)C1C=CO[C@@H]1O2 (some centres undefined) | x | x | x | x | 2.0% | x
COc1ccc(-n2c(/C=C/c3ccc(O)c(OC)c3)nc3ccccc3c2=O)cc1 | 20µM* | x | 1.0% | -10.8% | x | 11.4%
Nc1ccc2c(c1)Cc1cc([N+](=O)[O-])ccc1-2 | 11.2µM* | u | -4.9% | u | 3.3% | u
Nc1c(Br)cc2c3c(cccc13)-c1ccccc1-2 | 11.2µM* | x | -17.3% | u | x | x
c1ccc2c(c1)-c1cccc3cccc-2c13 | -3.1% | x | -1.3% | -1.6% | u | x
CCN(CC)c1ccc(C=C2C(=O)N(C)C(=S)N(C)C2=O)o1 | i | 3.4% | u | u | -5.3% | x
O=C1/C(=C/c2ccc3c(c2)OCO3)SC(=S)N1CCC(=O)N(CCO)c1ccccc1 | 22.4µM* | x | x | -16.3% | x | x
O=C(/C=C/c1ccc2c(c1)OCO2)c1c(O)n(CCc2ccccc2)c(=O)[nH]c1=O | u | -3.1% | u | -20.0% | 12.2% | -2.6%
NCC1O[C@@H](O[C@H]2C(O)C(O[C@@H]3C(O[C@H]4OC(CO)C(O)C(O)C4N)C(N)CC(N)[C@H]3O)O[C@@H]2CO)C(N)C(O)C1O (some centres undefined) | x | 1.3% | x | x | u | x
CN1C(=O)C(=Cc2ccc(N3CCCCC3)o2)C(=O)N(C)C1=S | 3.98µM* | 6.3% | 33.9% | u | 4.7% | 12.5%
O=c1[nH]c(O)c(/C=C2\C=Nc3ccc(OCc4ccccc4)cc32)c(=O)[nH]1 | 12.6µM* | x | u | -3.9% | x | 3.9%
CCN(CC)c1ccc(/C=C/[N+](=O)[O-])cc1 | 25.1µM* | 15.1% | 5.8% | u | -6.4% | 9.2%
CCCCn1c(O)c(/C=C2\C=Nc3ccccc32)c(=O)[nH]c1=O | 15.0% | x | u | 4.0% | x | 7.7%
Cc1cccc(CN2CCCC(C(=O)c3cccc(OC(C)C)c3)C2)n1 (centres undefined) | 22.4µM* | 2.4% | -1.8% | 10.9% | 3.7% | -6.1%
O=C1NC(=O)N(c2ccc3c(c2)OCO3)C(=O)/C1=C/c1ccc(N2CCCCC2)o1 | 22.4µM* | 7.4% | u | u | 1.0% | u
CCCCn1c(N)c(N(CC(C)C)C(=O)c2cc(Br)c(Br)s2)c(=O)[nH]c1=O | 25.1µM* | x | -3.7% | -19.6% | x | x
CC(C)[C@@]1(NC(=O)[C@@H]2C[C@@H]3c4cccc5[nH]cc(c45)C[C@H]3N(C)C2)O[C@@]2(O)[C@@H]3CCCN3C(=O)[C@H](Cc3ccccc3)N2C1=O | 5.8% | 22.4µM*! | -5.8% | 0.7% | -18.8% | 14.3%
O=c1c2ccccc2nc(/C=C/c2ccccc2O)n1-c1ccc(Br)cc1 | 10µM* | u | x | -18.2% | x | x
Cc1cc(/C=C/c2cccc3sc(C)[n+](CCCCI)c23)ccc1N(CCCl)CCCl | x | x | x | -18.1% | x | x
COc1cccc(C(=O)C2CCCN(Cc3cccc(C)n3)C2)c1 (centres undefined) | u | 1.1% | -1.1% | 1.8% | 2.1% | 3.1%
O=C(NCc1ccccc1)C(=O)NCC1OCCN1S(=O)(=O)c1ccc([N+](=O)[O-])cc1 (centres undefined) | -2.0% | 5.3% | 0.1% | -0.9% | -7.5% | u
CC(=O)Nc1ccc(Cc2nc3ccccc3[nH]2)cc1 | u | -1.7% | 0.8% | 0.6% | 2.1% | -15.5%
